# Experimental data published in PubChem BioAssay (EPA / NIEHS).
# Results filed as inconclusive are left out. The source made the active and inactive calls. The calls were made as follows, unless noted: active = hit-call score of the fitted dose curve at least 0.9, where 1 is the maximum; inconclusive = response in the unintended direction; inactive = score below 0.9.
# Assays:
# [1] = molecular target: human Ephrin type-A Receptor 1 (EphA1), EPHA1 (gene 2041) (UniProt P21709); assay: NVS_ENZ_hEphA1: NovaScreen (NVS) Enzymatic Assay for human Ephrin type-A Receptor 1 (EphA1) (AID 2283158);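 also: activity is signal loss versus DMSO meaning EphA1 kinase inhibition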
# Summary of the method: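 Chemicals first tested in duplicate at 25 uM against recombinant EphA1 with a fluorescent substrate; those passing threshold went to singleton dose-response topping at 50 uM. Activity read 1 h later as mobility-shift fluorescence, loss of signal relative to DMSO.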
# [2] = molecular target: human Phosphodiesterase 10 (PDE10), PDE10A (gene 10846) (UniProt Q9Y233); assay: NVS_ENZ_hPDE10: NovaScreen (NVS) Enzymatic Assay for human Phosphodiesterase 10 (PDE10) (AID 2283195)
# Summary of the method: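 Readout is fluorescence intensity following electrophoretic mobility-shift separation, 1 h after dosing of isolated PDE10A protein. Hits meeting a preset threshold at 25 uM went to concentration series (max 50 uM), analysed relative to DMSO.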
# [3] = CCTE_Deisenroth_AIME_384WELL_CTox_Active: Cytotoxicity Assessment (CTOX) in CCTE's 384-well Estrogen Receptor Transactivation Assay with AIME metabolic competence (metabolism positive), Deisenroth Lab (AID 2284037);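 also: chemicals first conditioned 2 h by alginate-bound induced rat liver S9 before cells; activity means signal loss indicating cell death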
# Summary of the method: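 VM7Luc4E2 breast cells received medium pre-incubated 2 h with chemical over alginate microspheres holding induced male Sprague Dawley rat liver S9; viability read 24 h later by protease-substrate fluorescence. Loss of signal, bidirectional fit, 0.002–200 uM.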
# [4] = CCTE_Deisenroth_AIME_384WELL_CTox_Inactive: Cytotoxicity Assessment (CTOX) in CCTE's 384-well Estrogen Receptor Transactivation Assay without AIME metabolic competence (metabolism negative), Deisenroth Lab (AID 2284039);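 also: cell viability via live-cell protease substrate cleaved to fluorescent probe; cells exposed 24 h to medium preincubated 2 h with alginate-water beads without S9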
# Summary of the method: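 Metabolism-negative arm: chemicals (10-point, 0.002 - 200 uM) preincubated 2 h with alginate-water lids, medium moved onto VM7Luc4E2 cells for 24 h. Fluorescent live-cell protease readout; bidirectional curve fit.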
# [5] = CCTE_Simmons_CellTiterGLO_HEK293T: Viability Assessment in CCTE's Assays for Thyroperoxidase (TPO) Inhibition, Simmons Lab (AID 2283665)
# Summary of the method: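 Luciferase-coupled ATP content after 24 h exposure gives viability; 8-point series from 5 nM to 87.5 uM final in 0.5% DMSO. Human HEK293T cells, 1% FBS medium, three biological replicates, dichlone positive control.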
# [6] = molecular target: Bile acid receptor (Homo sapiens) (UniProt Q96RI1); assay: OT_FXR_FXRSRC1_0480: Odyssey Thera (OT) 8-hour HEK293T Protein-Complementation Assay for Farnesoid X receptor/SRC-1 Co-activator (AID 2283383)
# Summary of the method: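 Binding of FXR to coactivator SRC-1 was read as fluorescence from a reconstituted split reporter in HEK293T cells, 8 h after chemical addition. Only increases in signal versus DMSO were fit.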
# [7] = molecular target: Nucleoli Translocation, AR (gene 367) (UniProt P10275); assay: UPITT_HCI_U2OS_AR_TIF2_Nucleoli_Antagonist: University of Pittsburgh U2OS Androgen Receptor-Transcriptional Intermediary Factor 2 (AR-TIF2) Antagonism High Content Imaging Assay for Nucleoli Translocation (AID 2283997)
# Summary of the method: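 An antagonist-mode imaging screen: engineered U2OS (AR-RFP, TIF2-GFP) exposed to 20 uM compound, 0.2% DMSO. Activity reflects nucleolar red fluorescence change relative to DHT baseline.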
# [8] = molecular target: Peroxisome proliferator-activated receptor gamma (Homo sapiens) (UniProt P37231); assay: NVS_NR_hPPARg: NovaScreen (NVS) Nuclear Receptor Binding Assay for human Peroxisome Proliferator-activated Receptor gamma (PPARg) (AID 2283370)
# Summary of the method: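 Chemicals were tested first in duplicate at 25 uM, then in concentration series if active. Binding to cell-free PPARg protein was measured by fluorescence polarization after 2 h, with loss of signal scored against DMSO.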
# [9] = molecular target: Bile acid receptor (Homo sapiens) (UniProt Q96RI1); assay: OT_FXR_FXRSRC1_1440: Odyssey Thera (OT) 24-hour HEK293T Protein-Complementation Assay for Farnesoid X receptor/SRC-1 Co-activator (AID 2283384)
# Summary of the method: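 Protein-fragment complementation: FXR and SRC-1 fused to reporter fragments that reassemble on interaction, read by fluorescence intensity. Human HEK293T cells measured 24 h post-dose; positive-direction fit versus DMSO.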
# [10] = CEETOX_H295R_11DCORT: CeeTox H295R High-throughput Steroidogenesis Assay for 11-Deoxycortisol (11DCORT) (AID 2283432; active = hit-call score of the fitted dose curve at least 0.9, where 1 is the maximum; inactive = score below 0.9;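 as to AC50: 11-deoxycortisol secreted into the medium measured by LC-MS/MS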); settings: actives raise or lower the signal
# Summary of the method: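 Adrenal carcinoma line H295R, run per OECD 456 with minor changes, was forskolin-stimulated (10 uM, 48 h) before a 48 h chemical exposure at 0.1% DMSO. Secreted 11-deoxycortisol was quantified by HPLC-MS/MS.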
# [11] = CEETOX_H295R_CORTIC: CeeTox H295R High-throughput Steroidogenesis Assay for Corticosterone (CORTIC) (AID 2283437; active = hit-call score of the fitted dose curve at least 0.9, where 1 is the maximum; inactive = score below 0.9;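 also: corticosterone secreted into medium quantified by mass spectrometry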); settings: actives raise or lower the signal
# Summary of the method: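 Steps: seed H295R, adhere overnight; 10 uM forskolin 48 h; replace with chemical (0.1% DMSO) 48 h; extract medium with MTBE; quantify corticosterone by HPLC-MS/MS; score bidirectionally vs DMSO.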
# [12] = CEETOX_H295R_CORTISOL: CeeTox H295R High-throughput Steroidogenesis Assay for Cortisol (AID 2283438; active = hit-call score of the fitted dose curve at least 0.9, where 1 is the maximum; inactive = score below 0.9;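 also: cortisol secreted into medium quantified by LC-MS/MS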); settings: actives raise or lower the signal
# Summary of the method: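 Cortisol measured by HPLC-MS/MS after MTBE extraction of medium from H295R cells exposed 48 h to chemical (0.1% DMSO), following 48 h prestimulation with 10 uM forskolin. Viability assessed by MTT in the same wells.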
# [13] = CEETOX_H295R_DOC: CeeTox H295R High-throughput Steroidogenesis Assay for DOC (AID 2283439; active = hit-call score of the fitted dose curve at least 0.9, where 1 is the maximum; inactive = score below 0.9); settings: actives raise or lower the signal
# Summary of the method: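 11-Deoxycorticosterone quantified in medium by MTBE extraction and HPLC-MS/MS after 48 h chemical exposure (0.1% DMSO) of forskolin-primed (10 uM, 48 h) H295R cells. Same-well MTT viability; data fitted bidirectionally against DMSO.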
# [14] = molecular target: rat Thyrotropin Releasing Hormone Receptor (TRH), Trhr (gene 25570) (UniProt Q01717); assay: NVS_GPCR_rTRH: NovaScreen (NVS) G Protein-Coupled Receptor Assay for rat Thyrotropin Releasing Hormone Receptor (TRH) (AID 2283329);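 also: hit means lower bound tracer signal versus DMSO baseline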
# Summary of the method: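 Rat forebrain membrane prep, radioligand displacement, filter scintillation readout at 4 h. Single conc 25 uM, duplicate; actives retested as concentration series. DMSO = negative control/baseline.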
# [15] = CEETOX_H295R_OHPREG: CeeTox H295R High-throughput Steroidogenesis Assay for OH-Pregnenolone (OHPREG) (AID 2283434; active = hit-call score of the fitted dose curve at least 0.9, where 1 is the maximum; inactive = score below 0.9); settings: actives raise or lower the signal
# Summary of the method: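 Readout: HPLC-MS/MS of 17alpha-hydroxypregnenolone in medium after 48 h chemical exposure of H295R cells pretreated with forskolin. Values fitted bidirectionally relative to DMSO; chemicals reducing viability to 20–70% were retested after 10-fold dilution.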
# [16] = CEETOX_H295R_OHPROG: CeeTox H295R High-throughput Steroidogenesis Assay for OH-Progesterone (OHPROG) (AID 2283435; active = hit-call score of the fitted dose curve at least 0.9, where 1 is the maximum; inactive = score below 0.9;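 as to AC50: 17alpha-hydroxyprogesterone secreted into medium measured by HPLC-MS/MS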); settings: actives raise or lower the signal
# Summary of the method: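 Medium steroid levels read by LC-MS/MS after 48 h chemical treatment (0.1% DMSO) of human adrenal H295R cells that had been forskolin-primed (10 uM, 48 h). Gain or loss fitted against DMSO; MTT cytotoxicity checked per well.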
# [17] = CEETOX_H295R_PROG: CeeTox H295R High-throughput Steroidogenesis Assay for Progesterone (PROG) (AID 2283442; active = hit-call score of the fitted dose curve at least 0.9, where 1 is the maximum; inactive = score below 0.9;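 as to AC50: human H295R adrenal cells primed with 10 µM forskolin before dosing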); settings: actives raise or lower the signal
# Summary of the method: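 Steps: seed H295R cells and let them adhere overnight; prime 48 h with 10 uM forskolin; dose with compound in DMSO at 0.1% final for 48 h; extract medium steroids with MTBE; measure progesterone by LC-MS/MS. MTT viability was run in the same wells.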
# [18] = molecular target: rat Peripheral-type Benzodiazepine Receptor (PBR), Tspo (gene 24230) (UniProt P16257); assay: NVS_MP_rPBR: NovaScreen (NVS) Membrane Protein Assay for rat Peripheral-type Benzodiazepine Receptor (PBR) (AID 2283335)
# Summary of the method: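 Competitive displacement of specific radioligand from rat kidney membrane PBR, read by filtration and scintillation after 1 h. Compounds first tested at 25 uM in duplicate, then in concentration series; signal loss relative to DMSO.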
# [19] = CPHEA_Stoker_NIS_Cytotoxicity: Cytotoxicity Assessment for CPHEA's Radioactive Iodide Uptake (RAIU) Assay for Sodium/Iodide Symporter (NIS) Inhibition, Stoker and Laws Labs (AID 2283897)
# Summary of the method: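 ATP luminescence (Cell Titer Glo) measured viability, with loss of signal normalized to DMSO controls. Cells: hNIS-HEK293T-EPA, seeded 40 hours prior. Dosing: 0.001–100uM, 2 hours, room temperature, uptake buffer pH 7.4.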
# Sequence of Bile acid receptor (Homo sapiens) (Q96RI1 whole entry, looked up, the tested form may be a part): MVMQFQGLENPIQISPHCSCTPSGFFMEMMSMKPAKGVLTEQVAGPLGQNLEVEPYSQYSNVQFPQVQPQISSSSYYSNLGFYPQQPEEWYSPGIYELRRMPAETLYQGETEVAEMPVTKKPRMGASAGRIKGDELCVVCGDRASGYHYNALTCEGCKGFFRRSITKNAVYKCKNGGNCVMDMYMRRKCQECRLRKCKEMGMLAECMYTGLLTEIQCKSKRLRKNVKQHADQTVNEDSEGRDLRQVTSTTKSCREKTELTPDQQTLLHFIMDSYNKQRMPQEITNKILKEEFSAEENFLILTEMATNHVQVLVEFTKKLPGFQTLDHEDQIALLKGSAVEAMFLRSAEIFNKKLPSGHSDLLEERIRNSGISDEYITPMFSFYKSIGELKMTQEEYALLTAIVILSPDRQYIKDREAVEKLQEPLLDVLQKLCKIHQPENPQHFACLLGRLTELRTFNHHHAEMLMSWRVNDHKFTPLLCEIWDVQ
# Sequence of human Ephrin type-A Receptor 1 (EphA1), EPHA1 (gene 2041) (P21709 whole entry, looked up): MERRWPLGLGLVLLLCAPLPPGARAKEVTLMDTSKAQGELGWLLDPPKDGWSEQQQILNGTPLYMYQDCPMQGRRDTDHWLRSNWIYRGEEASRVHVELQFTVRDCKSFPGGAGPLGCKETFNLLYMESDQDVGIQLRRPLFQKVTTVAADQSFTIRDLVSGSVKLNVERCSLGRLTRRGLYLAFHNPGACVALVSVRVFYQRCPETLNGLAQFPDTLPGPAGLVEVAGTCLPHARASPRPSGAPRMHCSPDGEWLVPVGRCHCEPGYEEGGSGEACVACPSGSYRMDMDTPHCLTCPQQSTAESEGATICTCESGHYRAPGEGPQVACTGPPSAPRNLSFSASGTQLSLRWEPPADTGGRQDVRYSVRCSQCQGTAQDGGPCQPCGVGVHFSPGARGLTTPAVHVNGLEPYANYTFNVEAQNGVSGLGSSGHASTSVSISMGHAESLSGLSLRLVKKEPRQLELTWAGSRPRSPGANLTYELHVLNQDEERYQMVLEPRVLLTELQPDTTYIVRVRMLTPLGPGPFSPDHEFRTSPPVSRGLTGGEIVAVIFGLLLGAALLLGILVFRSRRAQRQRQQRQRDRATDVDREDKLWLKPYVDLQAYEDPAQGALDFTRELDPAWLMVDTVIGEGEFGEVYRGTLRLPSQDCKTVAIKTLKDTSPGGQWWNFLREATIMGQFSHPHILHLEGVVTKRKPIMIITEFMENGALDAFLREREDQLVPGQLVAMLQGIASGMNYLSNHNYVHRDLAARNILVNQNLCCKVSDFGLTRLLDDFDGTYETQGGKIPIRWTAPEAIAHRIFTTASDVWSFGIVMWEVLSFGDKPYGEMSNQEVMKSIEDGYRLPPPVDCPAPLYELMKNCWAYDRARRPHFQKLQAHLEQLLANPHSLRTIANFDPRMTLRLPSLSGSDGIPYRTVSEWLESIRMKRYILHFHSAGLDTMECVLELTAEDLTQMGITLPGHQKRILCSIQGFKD
# Sequence of Peroxisome proliferator-activated receptor gamma (Homo sapiens) (P37231 whole entry, looked up): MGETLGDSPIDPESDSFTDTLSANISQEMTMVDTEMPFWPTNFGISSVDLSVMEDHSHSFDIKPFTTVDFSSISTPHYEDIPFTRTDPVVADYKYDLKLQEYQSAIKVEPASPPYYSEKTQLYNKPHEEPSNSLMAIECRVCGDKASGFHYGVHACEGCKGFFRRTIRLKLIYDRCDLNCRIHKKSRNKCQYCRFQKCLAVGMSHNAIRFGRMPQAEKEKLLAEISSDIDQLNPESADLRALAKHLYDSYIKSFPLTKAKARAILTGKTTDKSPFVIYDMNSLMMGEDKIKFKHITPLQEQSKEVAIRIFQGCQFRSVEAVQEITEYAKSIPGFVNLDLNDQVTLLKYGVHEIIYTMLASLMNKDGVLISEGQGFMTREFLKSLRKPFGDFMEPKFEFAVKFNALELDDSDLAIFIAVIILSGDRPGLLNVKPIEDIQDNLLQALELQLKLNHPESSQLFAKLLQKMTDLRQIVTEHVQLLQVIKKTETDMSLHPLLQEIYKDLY
# Sequence of rat Thyrotropin Releasing Hormone Receptor (TRH), Trhr (gene 25570) (Q01717 whole entry, looked up): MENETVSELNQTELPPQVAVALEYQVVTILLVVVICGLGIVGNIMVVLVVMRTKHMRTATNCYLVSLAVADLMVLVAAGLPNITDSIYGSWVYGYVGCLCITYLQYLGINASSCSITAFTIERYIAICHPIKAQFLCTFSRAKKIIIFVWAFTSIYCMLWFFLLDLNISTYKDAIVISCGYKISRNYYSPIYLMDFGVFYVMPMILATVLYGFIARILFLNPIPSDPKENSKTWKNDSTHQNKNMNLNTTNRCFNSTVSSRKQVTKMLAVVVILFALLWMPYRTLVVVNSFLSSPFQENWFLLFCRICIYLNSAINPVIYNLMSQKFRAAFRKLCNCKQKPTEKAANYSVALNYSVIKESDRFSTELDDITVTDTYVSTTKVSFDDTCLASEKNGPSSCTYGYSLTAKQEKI
# Sequence of Nucleoli Translocation, AR (gene 367) (P10275 whole entry, looked up): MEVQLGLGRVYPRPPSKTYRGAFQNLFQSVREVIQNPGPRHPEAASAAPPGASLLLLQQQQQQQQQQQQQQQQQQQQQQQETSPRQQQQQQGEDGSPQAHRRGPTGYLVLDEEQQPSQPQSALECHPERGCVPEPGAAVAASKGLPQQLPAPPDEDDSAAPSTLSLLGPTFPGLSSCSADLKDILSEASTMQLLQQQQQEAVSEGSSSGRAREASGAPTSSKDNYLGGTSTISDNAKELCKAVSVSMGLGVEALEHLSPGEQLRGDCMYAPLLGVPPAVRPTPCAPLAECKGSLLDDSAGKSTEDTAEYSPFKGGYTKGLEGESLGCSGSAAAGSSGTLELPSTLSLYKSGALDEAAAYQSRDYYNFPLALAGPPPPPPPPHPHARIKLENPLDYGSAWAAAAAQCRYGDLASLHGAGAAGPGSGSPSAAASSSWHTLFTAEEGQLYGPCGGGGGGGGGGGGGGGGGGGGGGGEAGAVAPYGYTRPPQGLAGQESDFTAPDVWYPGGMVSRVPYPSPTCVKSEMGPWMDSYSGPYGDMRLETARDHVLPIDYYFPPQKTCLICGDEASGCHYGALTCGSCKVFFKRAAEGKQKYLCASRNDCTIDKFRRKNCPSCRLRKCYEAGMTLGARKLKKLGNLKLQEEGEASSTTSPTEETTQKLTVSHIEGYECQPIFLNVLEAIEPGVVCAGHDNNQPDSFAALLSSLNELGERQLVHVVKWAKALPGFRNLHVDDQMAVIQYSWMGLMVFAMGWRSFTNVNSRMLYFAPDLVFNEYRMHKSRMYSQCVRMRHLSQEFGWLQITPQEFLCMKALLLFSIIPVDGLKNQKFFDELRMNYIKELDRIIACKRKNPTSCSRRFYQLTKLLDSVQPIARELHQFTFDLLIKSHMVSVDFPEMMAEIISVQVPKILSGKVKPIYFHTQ
# Sequence of human Phosphodiesterase 10 (PDE10), PDE10A (gene 10846) (Q9Y233 whole entry, looked up): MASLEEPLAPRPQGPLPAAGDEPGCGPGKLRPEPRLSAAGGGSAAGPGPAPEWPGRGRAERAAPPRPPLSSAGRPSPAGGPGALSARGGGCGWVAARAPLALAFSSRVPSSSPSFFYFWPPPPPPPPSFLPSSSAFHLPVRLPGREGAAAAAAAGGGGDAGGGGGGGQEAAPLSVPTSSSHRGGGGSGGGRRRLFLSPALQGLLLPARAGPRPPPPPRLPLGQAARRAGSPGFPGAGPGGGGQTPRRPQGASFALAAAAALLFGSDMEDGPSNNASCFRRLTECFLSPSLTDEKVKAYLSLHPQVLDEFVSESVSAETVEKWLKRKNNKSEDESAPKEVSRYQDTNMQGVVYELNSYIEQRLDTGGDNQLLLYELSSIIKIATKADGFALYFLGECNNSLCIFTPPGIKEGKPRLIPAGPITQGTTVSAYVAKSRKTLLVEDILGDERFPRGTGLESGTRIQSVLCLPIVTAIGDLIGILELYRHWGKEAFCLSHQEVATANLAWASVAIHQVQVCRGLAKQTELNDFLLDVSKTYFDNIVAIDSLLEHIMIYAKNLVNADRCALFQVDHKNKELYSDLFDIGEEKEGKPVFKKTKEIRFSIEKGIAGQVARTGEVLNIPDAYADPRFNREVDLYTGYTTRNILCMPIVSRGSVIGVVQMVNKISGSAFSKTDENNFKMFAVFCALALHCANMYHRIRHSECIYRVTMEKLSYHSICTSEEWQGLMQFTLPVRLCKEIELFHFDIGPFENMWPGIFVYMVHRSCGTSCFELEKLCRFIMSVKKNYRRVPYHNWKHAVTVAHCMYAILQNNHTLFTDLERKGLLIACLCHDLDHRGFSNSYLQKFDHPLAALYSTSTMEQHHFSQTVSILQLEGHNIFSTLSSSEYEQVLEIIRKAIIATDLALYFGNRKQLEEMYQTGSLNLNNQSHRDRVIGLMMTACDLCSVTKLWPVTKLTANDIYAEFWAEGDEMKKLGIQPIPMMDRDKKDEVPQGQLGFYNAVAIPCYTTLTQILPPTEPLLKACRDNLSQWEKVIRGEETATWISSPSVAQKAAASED
# Sequence of rat Peripheral-type Benzodiazepine Receptor (PBR), Tspo (gene 24230) (P16257 whole entry, looked up): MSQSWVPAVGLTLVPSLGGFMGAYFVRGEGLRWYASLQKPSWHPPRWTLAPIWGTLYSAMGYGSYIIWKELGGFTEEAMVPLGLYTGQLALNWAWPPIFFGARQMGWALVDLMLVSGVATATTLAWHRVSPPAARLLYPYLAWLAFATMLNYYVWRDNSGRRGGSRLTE
structure (smiles),measurement,setting,value
O=[N+]([O-])c1ccc(Cl)cc1,outcome,[1],inactive
same,outcome,[2],inactive
same,outcome,[3],inactive
same,outcome,[4],inactive
Nc1ccccc1,outcome,[5],inactive
same,outcome,[3],inactive
same,outcome,[4],inactive
c1ccc2c(c1)CCCC2,outcome,[6],inactive
same,outcome,[7],inactive
Cc1cc(C)c(C2=C(OC(=O)CC(C)(C)C)C3(CCCC3)OC2=O)c(C)c1,outcome,[8],inactive
same,outcome,[6],inactive
same,outcome,[9],inactive
same,AC50,[10],72.4 µM (active)
same,outcome,[11],inactive
same,AC50,[12],69.2 µM (active)
same,outcome,[13],inactive
same,outcome,[3],inactive
same,outcome,[4],inactive
C=CC(=O)OCCO,outcome,[14],inactive
same,outcome,[10],inactive
same,outcome,[15],inactive
same,outcome,[16],inactive
same,outcome,[11],inactive
same,outcome,[12],inactive
same,outcome,[13],inactive
same,AC50,[17],5.27 µM (active)
c1ccc(Nc2ccc3ccccc3c2)cc1,AC50,[18],25 µM (active)
same,outcome,[10],inactive
same,outcome,[15],inactive
same,AC50,[16],5.24 µM (active)
same,outcome,[11],inactive
same,outcome,[12],inactive
same,outcome,[13],inactive
same,outcome,[17],inactive
O=C(O)CCl,outcome,[8],inactive
same,outcome,[5],inactive
same,outcome,[4],inactive
CC(=O)c1cc2c(cc1C)C(C)(C)C(C)CC2(C)C (stereo unspecified),outcome,[14],inactive
same,outcome,[15],inactive
same,outcome,[16],inactive
same,outcome,[19],inactive
CC(O)CN(CC(C)O)CC(C)O (stereo unspecified),outcome,[9],inactive
O=C1C(Cl)=C(Cl)C(=O)C(Cl)=C1Cl,outcome,[1],inactive
COCC(=O)N(c1c(C)cccc1C)N1CCOC1=O,outcome,[2],inactive
C=COCCCl,outcome,[7],inactive
CC(C)CCCCCCCOP(=O)(Oc1ccccc1)Oc1ccccc1,AC50,[18],2.91 µM (active)
